Data reported in PubChem BioAssay AID504757 (Sanford-Burnham Center for Chemical Genomics, 2011).
Some of the results follow. Activity calls are given as the source filed them. Cut-off read from the data, not from the text of the source: active = inhibition above about 39%; inactive = the rest.

The compounds below were run against Cysteine protease ATG4B (Homo sapiens) (UniProt Q9Y4P1) (assay: ATG4B protease inhibitors, retest, confirmation, biochemical, fluorescence, single concentration (AID 504757)). Settings: ATG4B protease fluorescent substrate cleavage assay; at 8.33 µM; active compounds read high.
Sequence of Cysteine protease ATG4B (Homo sapiens) (Q9Y4P1 whole entry, looked up): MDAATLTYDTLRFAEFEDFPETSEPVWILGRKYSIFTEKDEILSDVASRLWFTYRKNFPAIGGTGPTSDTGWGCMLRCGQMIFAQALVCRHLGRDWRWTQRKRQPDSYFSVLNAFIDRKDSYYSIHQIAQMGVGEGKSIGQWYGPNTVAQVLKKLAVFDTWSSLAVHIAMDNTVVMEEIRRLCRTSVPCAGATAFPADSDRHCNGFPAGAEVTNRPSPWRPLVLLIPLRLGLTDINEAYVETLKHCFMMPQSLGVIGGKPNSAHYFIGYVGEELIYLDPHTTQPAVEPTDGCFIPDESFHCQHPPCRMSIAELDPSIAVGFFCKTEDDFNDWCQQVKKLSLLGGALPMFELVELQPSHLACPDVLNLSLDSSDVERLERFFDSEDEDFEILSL

inhibition, active:
COc1ccc(/C=C2\CCc3ccccc3C2=O)c(OC)c1OC 90.7%
CCCOc1ccc2c3c(c(=O)oc2c1OCCC)CCC3 60.3%
CC(=O)Nc1ccc(C(=O)Nc2nc(-c3cc(C)n(Cc4ccccc4)c3C)cs2)cc1 62.7%
FC(F)(F)Oc1ccc(NC(=S)NCc2ccccc2)cc1 71.7%
O=C(O)C(c1ccccc1)N1C(=O)/C(=C\c2ccc(-c3cccc(Cl)c3)o2)SC1=S (stereo not given) 38.8%
